± gives the standard deviation of the averaged measurements. In all, about 33,000 sequences were measured (“E-score (rank enrichment, -0.5 to 0.5)”: median about -0.0043, highest 2% from about 0.24 on). The full list was thinned out, with the highest values kept by preference.
These sequences were tested on 2Sp-muMax20 (muMax20 with two 2,6-bis(methyl)pyridine Cys staples) (assay: PBM 8-mer E-score (E-score (rank enrichment, -0.5 to 0.5)); higher = stronger preferential binding).
Description: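 Protein binding microarray (universal PBM chip covering all 10-mers in fixed probe flanks) with chemically synthesized human Max(13-93) bHLH-LZ analogs (not full-length Max) bearing noncanonical residues (hArg, Tha, Aib, Nle at 65) and aromatic Cys staples. Read-out per 8-mer (and its reverse complement): E-score (rank-based enrichment, -0.5 to 0.5) and Z-score of median probe intensity.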

| Sequence | PBM 8-mer E-score |
| --- | --- |
| ATGGGGGA | -0.0138 ± 0.082 |
| ATGCATTG | 0.165 ± 0.0071 |
| ACAAGTCT | 0.287 ± 0.028 |
| ATAATACA | 0.271 ± 0.0055 |
| CCCCCACC | -0.321 ± 0.032 |
| AAACTATA | 0.115 ± 0.0056 |
| AATATTAG | 0.243 ± 0.026 |
| ACATGCAT | 0.333 ± 0.0087 |
| CCCTCCCA | 0.353 ± 0.04 |
| ACGTGTCG | 0.18 ± 0.033 |
| CGCATGCC | 0.189 ± 0.053 |
| AGGGCGAG | 0.00325 ± 0.014 |
| CTCGCTTC | -0.0128 ± 0.0032 |
| ACAAGTGT | -0.0219 ± 0.043 |
| ATGCAATA | 0.246 ± 0.0094 |
| CTATATGC | 0.159 ± 0.037 |
| AGGTGTCG | -0.0243 ± 0.082 |
| ATCGAGAC | -0.161 ± 0.025 |
| AGTCGCAA | 0.119 ± 0.018 |
| AAAATAGA | 0.242 ± 0.0042 |
| CTTCTTTC | -0.118 ± 0.046 |
| CGTCGCGA | 0.00718 ± 0.059 |

| Sequence | PBM 8-mer E-score |
| --- | --- |
| AACGTGTA | 0.0544 ± 0.12 |
| CTATATAA | 0.157 ± 0.081 |
| ACAGGCCC | -0.0606 ± 0.0054 |
| AGCCTCTG | -0.079 ± 0.05 |
| ATAGCTAC | 0.204 ± 0.0011 |
| AATTGATG | 0.25 ± 0.021 |
| ATCCCAAA | 0.0771 ± 0.056 |
| CCGGCAGG | -0.199 ± 0.041 |
| AGTCATAT | 0.24 ± 0.015 |
| CTTGCGCC | -0.148 ± 0.036 |
| AATGGGTC | -0.00791 ± 0.0086 |
| ATGCGGTC | -0.0281 ± 0.033 |
| ACGTATAT | 0.145 ± 0.039 |
| TAAACGAA | 0.143 ± 0.00096 |
| CCCAACAC | 0.00365 ± 0.023 |
| AGTTTCAA | -0.0457 ± 0.0064 |
| GATGGGTA | 0.249 ± 0.014 |
| GAATATTC | 0.189 ± 0.064 |
| CGCCTCCC | 0.00831 ± 0.026 |
| AGCTGACT | -0.0778 ± 0.023 |
| ATACTAGA | 0.26 ± 0.055 |
| TGGTATAA | 0.219 ± 0.019 |

| Sequence | PBM 8-mer E-score |
| --- | --- |
| CCGGCAGA | -0.154 ± 0.1 |
| AACACATG | 0.224 ± 0.05 |
| AACTCATG | 0.176 ± 0.077 |
| ACCCCGGC | -0.00709 ± 0.083 |
| AGCGTATA | 0.0565 ± 0.04 |
| CGGAATAC | -0.144 ± 0.035 |
| CCTTTAAC | -0.0714 ± 0.012 |
| ACTGCTTC | -0.0855 ± 0.012 |
| GATCCGAC | -0.198 ± 0.026 |
| AACGGTCC | -0.298 ± 0.1 |
| AAATACGC | 0.236 ± 0.058 |
| AGAGATCC | -0.0549 ± 0.05 |
| ATCAATTA | 0.28 ± 0.041 |
| TGTATGAA | 0.0767 ± 0.054 |
| AATACAAT | 0.0568 ± 0.04 |
| CTACCCCC | -0.195 ± 0.12 |
| ACACGTAC | -0.0036 ± 0.092 |
| ACGGAGTC | -0.0911 ± 0.056 |
| CACCCCAC | 0.265 ± 0.007 |
| ATACGTAC | 0.185 ± 0.07 |
| AAGGCCGT | 0.284 ± 0.012 |
| GCCCCACC | 0.237 ± 0.039 |

| Sequence | PBM 8-mer E-score |
| --- | --- |
| AGTGAATA | -0.07056 ± 0.00064 |
| CCCACTGA | 0.0382 ± 0.01 |
| AGCATGTG | 0.223 ± 0.016 |
| AATCACGT | 0.254 ± 0.024 |
| AATGTAAT | 0.189 ± 0.0034 |
| GTAATTAC | 0.177 ± 0.0081 |
| AGCGTGTA | 0.1194 ± 0.0008 |
| CGTTAACA | 0.0471 ± 0.048 |
| CACCTTTA | -0.0135 ± 0.041 |
| CGTTGAAC | -0.0586 ± 0.068 |
| CTTATATA | 0.166 ± 0.073 |
| TGACATAA | 0.128 ± 0.05 |
| CTATTTCA | 0.126 ± 0.099 |
| CAAAGCTG | 0.0649 ± 0.017 |
| CAATAAAA | 0.294 ± 0.052 |
| CATACGTC | 0.0118 ± 0.0042 |
| ATAAATTA | 0.303 ± 0.049 |
| AGGGCGGA | -0.101 ± 0.0044 |
| AATCACAT | 0.27 ± 0.019 |
| CACTCAGG | 0.00926 ± 0.0019 |
| CAAATTTC | 0.236 ± 0.031 |
| AGGGCTCA | -0.0979 ± 0.031 |

From the supplement of paper PMC12636033
